According to PubChem BioAssay (NCI):
This is part of a sample that, as a whole, favours compounds with a hit. Of some 83,000 tested, about 20% had one in any assay.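 Negative percent growth values reflect cell death: -40 means 40% of the cells present at the start died, and -100 means all died.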 Activity calls are given as the source filed them. How the source made its calls: active means growth percent below 10; inactive means the rest.

Assays:
Experiment in all cases: NCI-60 one-dose screen, 48 h (100 = growth as untreated, 0 = no growth, -100 = all killed)
Conditions in all cases: 10 µM unless noted
[1] = system: T-47D breast
[2] = system: BT-549 breast
[3] = system: MDA-MB-435 melanoma
[4] = system: SW-620 colon
[5] = system: MCF7 breast
[6] = system: HCT-116 colon
[7] = system: KM12 colon
[8] = system: HCC-2998 colon

Measured: growth

C=C(C)C(=O)O[C@H]1C[C@@]2(C)OC(=CC2=O)/C(C)=C\[C@H]2OC(=O)C(=C)[C@H]12
active: [1] -0.517% | [2] -9.12% | [3] -57.4% | [4] -41.7% | [6] -68.5% | [7] -8.25%
inactive: [5] 11.7%

Cc1ccc(NC(=O)c2cccc(CN3CCN(C)CC3)c2)cc1Oc1ccc(-c2[nH]nc3ncnc(N)c23)cc1
inactive: [1] 82.6% | [2] 95.8% | [4] 48.6% | [5] 41.4% | [6] 57.4% | [8] 99.4% | [7] 37.4%

Brc1cccc(/C=N/Nc2nc(N/N=C/c3cccc(Br)c3)nc(N3CCOCC3)n2)c1
inactive: [1] 56.4% | [2] 52.7% | [4] 24.7% | [5] 22.1% | [6] 21.2% | [8] 31.5% | [7] 30.3%

COc1ccc2c(C3=C(c4cn(C)c5ccccc45)C(=O)NC3=O)coc2c1
inactive: [1] 44% | [2] 82.6% | [4] 39% | [5] 24.3% | [6] 15.8% | [8] 28.2% | [7] 32.1%

COc1ccc(Oc2ccc(C3CC(c4cc(OC)c(OC)c(OC)c4)=NN3C(C)=O)cc2)cc1 (stereo not given)
active: [1] 9.08%
inactive: [2] 45.5% | [4] 46.9% | [5] 10.1% | [6] 19.5% | [8] 42.2% | [7] 27.5%

O=C1Nc2ccc(Cl)cc2/C1=C/c1ccc(OCc2ccc(Br)cc2F)cc1
inactive: [1] 106% | [2] 129% | [4] 97.8% | [5] 87.5% | [6] 96.7% | [8] 112% | [7] 101%

CC(C)C(=O)Nc1ccc(-c2nc(-c3cccc(O)c3)c(-c3ccnc(Br)c3)[nH]2)cc1
inactive: [2] 60.5% | [4] 43.2% | [5] 11.7% | [6] 53.4% | [8] 67.9% | [7] 43.3%
active: [1] 7.84%

CCc1ccc(NC(=O)N[C@@H](Cc2cc(F)cc(F)c2)C(=O)N[C@@H]2C(=O)N3CCC[C@H]3C(=O)N3CCO[C@H](C)[C@H]3C(=O)N[C@@H](CO)C(=O)N3C[C@H](C)C[C@H]3C(=O)O[C@H]2C)c(F)c1
inactive: [1] 35.7% | [2] 33.3% | [4] 35.7% | [5] 15.7% | [6] 11.6% | [8] 26% | [7] 39.6%

Nc1cc(F)ccc1NC(=O)c1ccc(NC(=O)C/C=C/c2cccnc2)cn1
inactive: [2] 25.3% | [4] 10.6% | [8] 15.5% | [7] 24.5%
active: [1] 5.13% | [5] 5.2% | [6] -13.2%

Oc1ccc(CSc2nnc(-c3ccccc3)n2-c2ccccc2)c2cccnc12
active: [5] 3.8%
inactive: [1] 10.1% | [2] 25.2% | [4] 11.6% | [6] 10.8% | [8] 26.9% | [7] 14.1%

C#C[C@]1(O)CC[C@H]2[C@@H]3CC=C4c5sc(C6CCOCC6)nc5CC[C@]4(C)[C@H]3CC[C@@]21C
inactive: [1] 57.8% | [2] 77.6% | [4] 85.5% | [5] 75.6% | [6] 64.4% | [8] 84.3% | [7] 59.8%

CCNCc1c(-c2cccc(OC(F)(F)F)c2)[nH]c2ccc(N3CCCC3)cc2c1=O
inactive: [1] 28.9% | [2] 50.6% | [4] 16.8% | [5] 11.4% | [6] 11.2% | [7] 14.8%
active: [8] -27.7%

O=C1c2c(c3c4ccc(Br)cc4oc3c3[nH]c4ccccc4c23)C(=O)N1CCO
inactive: [1] 10.5% | [2] 55.3% | [4] 47% | [5] 18.6% | [6] 39.6% | [8] 77.8% | [7] 65.6%

Cc1ccc(-c2cc(-c3cccc4ccccc34)n3c(n2)nc2ccccc23)cc1
inactive: [1] 54.1% | [2] 69.1% | [4] 45.2% | [5] 22.6% | [6] 43.4% | [8] 92% | [7] 78.9%

O=C(CCCCCCN1CC(=O)N2[C@@H](c3ccc(Cl)c(F)c3)c3[nH]c4ccccc4c3C[C@H]2C1=O)NO
inactive: [1] 75.6% | [2] 108% | [4] 74.7% | [5] 73.2% | [6] 55.5% | [8] 99.2% | [7] 87.1%
